# In PubChem BioAssay AID618 (Sanford-Burnham Center for Chemical Genomics, 2007):
# Hit rate of the full screen: of about 87,000 compounds, about 540 (0.62%) were called active. The rule behind the calls is not given here. What follows is part of a selection rich in actives, with near analogues and random picks from the rest. Where a call stands in place of a potency, no number is given. Potency and affinity values are given separately.
# Experiment: MT1-MMP gene expression reporter suppression – cell-based, luciferase reporter, luminescence (AID 618);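 note: actives suppress MT1-MMP promoter-driven transcription so potencies describe inhibitors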
# Conditions: MT1-MMP promoter luciferase reporter cells
row,Compound,outcome
1,N=C1C(c2ccc(Br)cc2)=C(O)C2CCc3ccccc3N12 (centres undefined),inactive
2,COc1ccc(OCc2cccc(C(=O)O)c2)cc1,active
3,C=CC(O)(C#CCN(CC)CC)c1ccccc1 (centres undefined),inactive
4,CCCCOc1ccc(Br)cc1/C(C)=N/NC1=NCCN1,inactive
5,O=C(Oc1ccc(Br)cc1)c1cncc(Br)c1,inactive
6,COc1ccc2nc(NC(=O)c3ccoc3C)sc2c1,inactive
7,CCC(SCC(=O)OC)C(=O)Nc1nnc(C(C)C)s1 (centres undefined),inactive
8,O=C(Cn1nc(C(=O)O)c2ccccc2c1=O)NCCC1=CCCCC1,inactive
9,O=C(Nc1cc(C(F)(F)F)ccc1N1CCOCC1)c1c(F)c(F)c(F)c(F)c1F,inactive
10,CCc1ccc2oc(-c3cc(N)ccc3Cl)nc2c1,inactive
11,Fc1ccccc1-c1nc(-c2ccccc2)no1,inactive
12,COc1cccc(Cn2c(NCc3ccccn3)nc3c2c(=O)n(C)c(=O)n3C)c1,inactive
13,CCOC(=O)/C(=C/Nc1ccccc1)[N+](=O)[O-],inactive
14,CC(CC(=O)O)CC(=O)Nc1ccccc1C(=O)O (centres undefined),inactive
15,CCn1ncc(Br)c1C(=O)Nc1ccc(C(=O)OC(C)C)cc1,inactive
16,Oc1ccc(Nc2nc(-c3ccc4ccccc4c3)cs2)cc1,active
17,COc1cc(NS(=O)(=O)c2ccc3c(c2)n(C)c(=O)n3C)cc(OC)c1,inactive
18,COc1ccc(Cn2c3nc4ccccc4nc3c3c(=O)n(Cc4ccco4)c(C)nc32)cc1,inactive
19,CCOC(=O)CCSc1nc(C)c2cc(C)c(C)cc2n1,inactive
20,COc1ccc(NC(=O)NC(C)(C(F)(F)F)C(F)(F)F)cc1,inactive
21,CC1(C)CC(=O)C2=C(C1)Nc1ccccc1NC2c1cccnc1 (centres undefined),inactive
22,CC1CC(C)CN(c2oc(-c3ccco3)nc2C#N)C1 (centres undefined),inactive
23,O=C(c1cc(-c2cccc(O)c2)on1)N1CCOCC1,inactive
24,CCCC1=NCCn2cccc21,inactive

row,Compound,outcome
1,CCc1ccc2oc(-c3ccc(N)cc3)nc2c1,active
2,Cn1c(=O)cc(SCC(=O)NCC2CCCO2)c2ccccc21 (centres undefined),inactive
3,COc1cccc(OCCSc2nnc3sc4ccccc4n23)c1,inactive
4,O=C(NCc1ccncc1)Nc1ccc(Cl)cc1Cl,inactive
5,Clc1ccc(-c2nc(N3CCCCC3)nc3ccccc23)cc1,inactive
6,Cc1ccc(-c2noc(-c3ccccc3Br)n2)cc1,inactive
7,COc1ccccc1CN1CCSCC1,inactive
8,CCOC(=O)c1[nH]c2c(c1C)C(=O)CC(c1ccco1)C2 (centres undefined),active
9,COc1ccc(N(C)S(=O)(=O)c2ccc3c(c2)oc(=O)n3C)cc1,inactive
10,O=C(Nc1ccc2c(c1)OCCO2)C1CCCN(c2ncccn2)C1 (centres undefined),active
11,Cc1cc2oc(=O)cc(CN3CCC(C)CC3)c2cc1Cl,inactive
12,CCOc1ccc(OCc2ccc(C(=O)N3CCCC3)o2)cc1,inactive
13,O=C(OCn1ncc(Br)c(Br)c1=O)c1ccccc1Cl,inactive
14,Cc1cc(=O)n2nc(N3CCC(C(=O)NCc4cccnc4)CC3)sc2n1,inactive
15,CN(C1=NC(=O)C(CC(=O)Nc2ccc(Br)cc2)S1)c1ccc(O)cc1 (centres undefined),inactive
16,O=C(Nn1cnnc1)c1cc(-c2ccccn2)nc2ccccc12,inactive
17,Cc1ccc2c(c1)c1c3n2CCCNC3CCC1 (centres undefined),inactive
18,O=C(CSc1nnc(-c2ccncc2)n1Cc1ccco1)N1c2ccccc2Sc2ccc(Cl)cc21,inactive
19,Cc1ccc2nc(-c3cccc(-c4nc5ccc(C)cc5o4)n3)oc2c1,inactive
20,O=C(Cn1cnc2c(nnn2Cc2ccccc2)c1=O)N1CCN(c2ccccc2)CC1,inactive
21,c1ccc(-c2noc(-c3ccccc3-c3ccccc3)n2)cc1,inactive
22,CC1=C/C(=N\OS(=O)(=O)c2ccccc2)C=CC1=O,inactive
23,Brc1cccc(-c2nc(-c3ccncc3)no2)c1,inactive
24,CN(C)S(=O)(=O)N1CCN(C(=O)N2CCOCC2)CC1,inactive

row,Compound,outcome
1,Cc1cc(=O)[nH]c(-n2nc(C)cc2C)n1,inactive
2,Cc1cc(C(=O)COC(=O)c2n[nH]c3ccccc23)c(C)n1CC1CCCO1 (centres undefined),inactive
3,CC(C)c1nnc(NC(=O)c2sc3ccccc3c2Cl)s1,inactive
4,Cc1ccc(NC(=O)CN2CC(C)SC2=NC2CCCCC2)cc1 (centres undefined),active
5,Cc1ccsc1C(=O)OCC(=O)c1cc(C)n(CC2CCCO2)c1C (centres undefined),active
6,O=C(COc1ccccc1Cl)Nc1ccc(Cl)cn1,inactive
7,Cc1cccc(OCC(=O)Nc2cccc(O)c2)c1,inactive
8,Cc1ccc(NC(=O)CS(=O)CC(=O)N(c2ccc(C)cc2)C(C)C(=O)NC2CCCCC2)cc1 (centres undefined),inactive
9,Nc1cc(=O)[nH]c(SCc2nc3ccccc3n2Cc2ccccc2)n1,inactive
10,Cc1ccccc1C(=O)N1CCC(C(=O)Nc2ccc3c(c2)OCCO3)CC1,inactive
11,c1ccc(OCCn2c(-c3ccco3)nc3ccccc32)cc1,inactive
12,c1ccc(NC2=Nc3ccccc3CC2)cc1,inactive
13,CSC(=O)CC(=O)NC(=O)c1ccccc1,inactive
14,COC(=O)c1ccc(-c2nc3ccccc3o2)cc1,inactive
15,Cc1nc2sc(C(c3cccs3)N3CCN(c4cccc(Cl)c4)CC3)c(O)n2n1 (centres undefined),inactive
16,CCC(C)n1c(SC(C)C#N)nc2ccccc2c1=O (centres undefined),inactive
17,CCc1ccc2c(c1)C(C)=CC(C)(C)N2,inactive
18,COc1ccc(CCNc2oc(-c3ccco3)nc2C#N)cc1,inactive
19,Cc1ccc(NC(=O)N2CCOCC2)c(C)c1,inactive
20,Cc1csc(NC(=O)c2cc3c(s2)CCC3)n1,active
21,Cc1cccc(NC(=O)CSc2nnc(-c3ccccc3C)o2)c1,inactive
22,O=C(/C=C/Nc1ccccc1)c1ccccc1,inactive
23,Cc1ccc(-c2nnc(SCC(=O)N3CCCC3)o2)cc1C,inactive
24,CCCCN(CCCNC(=O)C1CCN(S(=O)(=O)N2CCOCC2)CC1)Cc1ccccc1,inactive

row,Compound,outcome
1,CC1(C)N(OCc2ccccc2)C(=O)C(=O)N(OCc2ccccc2)C1(C)C,inactive
2,Nc1nc(Nc2cccc(F)c2)nc2ccccc12,inactive
3,Cc1ccc(NC(=O)c2cccs2)cc1,inactive
4,CCN(CC)S(=O)(=O)c1ccc(NC(=O)CN(c2ccc(OC)cc2OC)S(C)(=O)=O)cc1,inactive
5,Cc1nc2cc(NC(=O)N3c4ccccc4CC3C)ccc2n1C (centres undefined),active
6,Cc1ccc(NC2=NC(c3ccc(O)cc3)n3c(nc(C)cc3=O)N2)cc1 (centres undefined),inactive
7,COc1ccc(-c2cc(C(F)(F)F)nc(S(C)(=O)=O)n2)cc1,inactive
8,CN(C)CC(=O)c1c[nH]c2ccccc12,inactive
9,CCOc1ccc2nc(-c3ccccc3)[nH]c2c1,inactive
10,Cc1cccc(NC(=O)CN2C(=O)COc3ccc(Cl)cc32)c1,inactive
11,COc1ccc(OC)c(S(=O)(=O)Nc2ccc(CC(=O)O)cc2)c1,inactive
12,c1ccc(Cn2nnc3c(N4CCOCC4)ncnc32)cc1,inactive
13,O=C(Nc1ccc(N2CCN(C(=O)c3ccco3)CC2)cc1)c1cccc(F)c1,inactive
14,Brc1ccc(NC2=Nc3ccccc3CC2)cc1,inactive
15,COc1ccc(Nc2cc(C)nc(-n3nc(C)cc3C)n2)cc1,active
16,CCSC1=C(C#N)C2(CCCCC2)C(C#N)C(=O)N1 (centres undefined),inactive
17,O=c1oc2ccccc2n1CCCOc1ccccc1,inactive
18,CCOC(=O)c1cc(C(=O)OCC)cc(-n2cc(O)c(C(=O)OCC)n2)c1,inactive
19,CC1(C)CC(=O)c2cnn(-c3nc4ccccc4[nH]3)c2C1,inactive
20,Cc1ccc(S(=O)(=O)NCCC(=O)Nc2nnc(C)s2)cc1,inactive
21,N#CC1=C(N)SC(N)=C(C#N)C1c1ccnc2ccccc12,inactive
22,CC(=O)c1ccc(NC(=O)CSc2nnc(NC(=O)CN3CCOCC3)s2)cc1,inactive
23,Oc1c(C(c2ccco2)N2CCOCC2)sc2ncnn12 (centres undefined),inactive
24,O=C(Nc1ccc(NC(=O)C2CC2)nc1)c1ccco1,inactive

row,Compound,outcome
1,COC(=O)Cn1c(C)c(C#N)c2ccccc21,inactive
2,O=C(Nc1ccc2c(c1)OCO2)c1cncc(Br)c1,inactive
3,CCOC(=O)CSC1=C(C#N)C(c2ccccc2OC)CC(=O)N1 (centres undefined),inactive
4,Clc1ccc(-c2nc3n(n2)Cc2ccccc2-3)cc1,inactive
5,COc1ccc(-c2cc(C(F)(F)F)n3nc(C(=O)N4CCCCC4)cc3n2)cc1OC,inactive
6,CC1=CC(C)(C)Nc2ccc(OC(=O)c3ccco3)cc21,active
7,CC(=O)Nc1ccc(N/C=C/C(=O)c2ccco2)cc1,inactive
8,COc1cccc2cc(-c3cn4ccc(C)cc4n3)c(=O)oc12,inactive
9,Cc1ccc(-n2c(SCC(=O)NCc3ccco3)nnc2-c2cccnc2)c(C)c1,inactive
10,CCOC(=O)N1CCN(C(=O)c2ccccc2-c2ccccc2)CC1,active
11,Cn1c(=NC(=O)CN2C(=O)C3CC=CCC3C2=O)sc2ccccc21 (centres undefined),inactive
12,COC(=O)CCn1nnc(-c2ccc(C)cc2)n1,inactive
13,Cc1cccc(C)c1NC(=O)CSc1nnc(CCCCCNC(=O)OC(C)(C)C)o1,inactive
14,Cn1cccc1C(=O)NC(=O)COC(=O)CC12CC3CC(CC(C3)C1)C2,inactive
15,O=C(Nc1cccnc1)c1c(F)c(F)c(F)c(F)c1F,inactive
16,CCOC(=O)c1cnn(CCOC(=O)Cc2cccs2)c1NC(=O)Cc1cccs1,inactive
17,C[C@@H](NC(=O)c1coc(=O)c(Br)c1)c1ccccc1,inactive
18,Brc1ccc2nc(CSc3ncn[nH]3)cn2c1,inactive
19,O=C(CSc1nnc(COc2ccc(Cl)cc2)o1)N1c2ccccc2CCc2ccccc21,active
20,CN(C)c1ccc(N/C=C/C(=O)c2ccccc2)cc1,active
21,CCOc1ccccc1NC(=O)C1C2C=CC(C2)C1C(=O)O (centres undefined),inactive
22,COc1ccccc1C(=O)N1CCN(c2cccc(C(F)(F)F)c2)CC1,active
23,Cc1ccc2nc(C3CCN(C(=O)NCc4ccccc4)CC3)[nH]c2c1,inactive
